Source: PubChem
A selection: hits, their analogues and other compounds. The true share with any hit is near 15%.
Gal4-VP16 FLuc = Gal4-VP16 reporter inhibition counter-screen; Drosophila S2 Gal4-VP16 UAS-luciferase, luminescence, 20 h; Potency, µM (highest dose often 53.6 µM), most hits filed as inhibitors; 310,000 tested, 3.5% active; AID 2546;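 note: Gal4-VP16 expression switched on by copper sulfate through the metallothionein promoter; nearly all actives have a fitted effect of over 50% in size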
RORgamma inh = inhibitors of mouse ROR gamma transcriptional activity; P51450; Drosophila S2 Gal4-RORgamma UAS-luciferase reporter, 20 h; Potency, µM (doses to about 53.6 µM), hits mostly inhibitors; 310,000 tested, 5.4% active; AID 2551; note: nearly all actives have a fitted effect of over 60% in size
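Schneider cells (Drosophila), stable Gal4 DBD–ROR gamma + UAS-luc; 1 hr cmpd preincubation; Cu2+ induction 700 uM final; 20 hr ambient; luminescence.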
DT40 TDP1 CPT = growth inhibition of DT40 Tdp1-/-;hTDP1 cells with camptothecin (screen for TDP1 inhibitors) | chicken DT40 Tdp1-/-;hTDP1 cells + 20 nM CPT, ATP luminescence, 48 h | Potency, µM (series often up to 46.2 µM), hits mostly inhibitors | 420,000 tested, 12% active; note: nearly all actives have a fitted effect of over 55% in size
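Cell growth measured by CellTiter-Glo luminescence after a minimum 48 h, 37 C compound exposure with 20 nM CPT in Tdp1-knockout DT40 cells stably expressing hTDP1, seeded 400/well; qHTS titration format.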
ELG1 DNA repair = blocks ELG1-dependent DNA repair in HEK293T cells; Potency, µM (titrated, usually from 46.1 µM), most hits filed as inhibitors; HEK293T ELG1-luciferase reporter, luminescence, 16 h; DNA damage induced by 5-fluorouridine; 330,000 tested, 2.3% active; AID 504467; note: nearly all actives have a fitted effect of over 55% in size
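In this reporter screen, reduction of luminescence relative to DMSO vehicle indicated activity. Compounds and 5-fluorouridine were added together to 2,000 cells per well, incubated for 16 hr at 37 °C, then developed with ONE-Glo.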
12-LOX inh = ALOX12 (human) lipoxygenase inhibition; purified 12hLO, xylenol orange hydroperoxide absorbance; 580,000 tested, 1.1% active; Potency, µM (titrated, usually from 108 µM), actives largely listed as inhibitors; P18054
Target sequence (P18054 whole entry, looked up): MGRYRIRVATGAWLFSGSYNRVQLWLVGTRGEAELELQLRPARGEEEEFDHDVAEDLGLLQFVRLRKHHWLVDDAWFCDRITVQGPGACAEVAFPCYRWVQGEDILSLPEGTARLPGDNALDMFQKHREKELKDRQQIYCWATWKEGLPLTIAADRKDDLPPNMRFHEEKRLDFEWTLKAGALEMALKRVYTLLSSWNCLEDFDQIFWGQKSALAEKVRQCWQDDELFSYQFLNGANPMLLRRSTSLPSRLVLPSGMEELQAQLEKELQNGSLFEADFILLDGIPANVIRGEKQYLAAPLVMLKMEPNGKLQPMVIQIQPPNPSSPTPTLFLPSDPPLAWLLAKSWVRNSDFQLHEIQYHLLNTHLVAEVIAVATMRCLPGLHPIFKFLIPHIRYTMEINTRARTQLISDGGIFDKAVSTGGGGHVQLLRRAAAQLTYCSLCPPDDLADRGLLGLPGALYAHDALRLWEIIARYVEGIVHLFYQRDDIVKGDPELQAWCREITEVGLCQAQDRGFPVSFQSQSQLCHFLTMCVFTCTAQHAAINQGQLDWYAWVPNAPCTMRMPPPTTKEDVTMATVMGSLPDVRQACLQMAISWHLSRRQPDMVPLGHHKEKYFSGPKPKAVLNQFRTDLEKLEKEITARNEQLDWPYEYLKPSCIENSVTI
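Hydroperoxide product was detected by ferrous iron/xylenol orange as the 573 to 405 nm absorbance ratio. Arachidonic acid at 40 uM (final) was turned over for 30 min at room temperature by 150 nM human 12hLO, pH 7.0 Hepes buffer, after 15 min compound preincubation.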
DT40 TDP1 no CPT = qHTS for Inhibitors of human tyrosyl-DNA phosphodiesterase 1 (TDP1): qHTS in cells in absence of CPT; DT40 Tdp1-/- hTDP1 cells, no CPT, ATP luminescence, 48 h; Potency, µM (highest dose often 46.2 µM), hits mostly inhibitors; 420,000 tested, 15% active; AID 686978, 2013; note: nearly all actives have a fitted effect of over 55% in size
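Chicken DT40 Tdp1-/- cells stably complemented with human TDP1 were seeded at 400 cells/well with DMSO in place of 20 nM camptothecin. After compound pinning, cells grew at least 48 hr at 37 °C; viability read by CellTiter-Glo luminescence.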
Of the large screens only hits and unclear results are named; the others gave an inactive call. Calls come from the whole dose curve; as a rule, active = well fitted curve in the direction sought with a large enough effect; inconclusive = small, poorly fitted or top-dose-only effect, or another doubt; inactive = no such curve, though single readings can be large; an effect the other way counts as inactive or inconclusive.

COc1ccc(N(C(=O)/C=C/C(=O)Nc2cc(C)on2)C(C(=O)NC2CCCC2)c2ccccc2C)cc1 (centres undefined)	DT40 TDP1 CPT inconclusive, DT40 TDP1 no CPT 20.6µM
COCCNc1ncnc2ccc(-c3cccc(OC)c3)cc12	RORgamma inh inconclusive, DT40 TDP1 CPT inconclusive, 12-LOX inh inconclusive, DT40 TDP1 no CPT 23.1µM (no result: ELG1 DNA repair)
O=C(CSc1nc2ccccc2nc1Cc1ccccc1)N1CCN(c2ccccc2)CC1	none (no result: Gal4-VP16 FLuc, RORgamma inh, ELG1 DNA repair)
CC(Sc1ccc(C(C)(C)C)cc1)C(=O)NC(C)(C)C (centres undefined)	none (no result: Gal4-VP16 FLuc, RORgamma inh, DT40 TDP1 CPT, ELG1 DNA repair, DT40 TDP1 no CPT)
COc1ccc2cc3cc(C(=O)N4CC(C)CC(C)C4)oc3nc2c1 (centres undefined)	RORgamma inh inconclusive, ELG1 DNA repair inconclusive (no result: 12-LOX inh)
C#CC(C)(C)NS(=O)(=O)c1cccc2nsnc12	none (no result: Gal4-VP16 FLuc, RORgamma inh, DT40 TDP1 CPT, ELG1 DNA repair, DT40 TDP1 no CPT)
O=C(NCc1ccccn1)c1cc(S(=O)(=O)N2CCN(c3ccccc3)CC2)ccc1Cl	RORgamma inh inconclusive, DT40 TDP1 CPT 10.3µM, ELG1 DNA repair inconclusive, DT40 TDP1 no CPT 18.4µM
COc1ccccc1CNC(=O)CSc1nc2ccccc2nc1N1CCCC1	none (no result: Gal4-VP16 FLuc, RORgamma inh, DT40 TDP1 CPT, ELG1 DNA repair, DT40 TDP1 no CPT)
O=[N+]([O-])c1ccc(Oc2ccc(Oc3ccc(C(F)(F)F)cn3)cc2)nc1	RORgamma inh inconclusive, DT40 TDP1 CPT inconclusive, ELG1 DNA repair inconclusive, DT40 TDP1 no CPT 25.9µM
NS(=O)(=O)c1ccc(NC(=S)NCc2ccccc2)cc1	ELG1 DNA repair inconclusive, 12-LOX inh inconclusive
CC(NC(=O)Cn1ncc2c3ccccc3n(Cc3ccc(F)cc3)c2c1=O)c1ccccc1 (centres undefined)	DT40 TDP1 CPT inconclusive, DT40 TDP1 no CPT 10µM (no result: Gal4-VP16 FLuc, RORgamma inh, ELG1 DNA repair)
Cc1ccc(-c2nc(C#N)c(NCCN3CCOCC3)o2)cc1	none (no result: Gal4-VP16 FLuc, RORgamma inh, DT40 TDP1 CPT, ELG1 DNA repair, DT40 TDP1 no CPT)
CCCn1nc(NC(=O)c2cccs2)c2cc3cc(OC)ccc3nc21	DT40 TDP1 CPT 13µM, ELG1 DNA repair inconclusive, DT40 TDP1 no CPT 12µM
C=CCNC(=S)Nc1ccc(Br)cc1	none (no result: Gal4-VP16 FLuc, RORgamma inh, DT40 TDP1 CPT, ELG1 DNA repair, DT40 TDP1 no CPT)
COC(=O)C1=C(CN2CCc3ccccc32)NC(=O)NC1c1cc(C)ccc1C (centres undefined)	DT40 TDP1 CPT inconclusive, ELG1 DNA repair 13µM, 12-LOX inh inconclusive, DT40 TDP1 no CPT inconclusive
CC(C)(C)NC(=O)N1CCCCCCNC(=O)[C@@H]2C[C@@H](C(=O)N3CCN(c4ccccn4)CC3)C[C@@H]21	none (no result: Gal4-VP16 FLuc, RORgamma inh, DT40 TDP1 CPT, ELG1 DNA repair, DT40 TDP1 no CPT)
CC(C)C1C(=O)N(Cc2cn(CCC3OCCCO3)nn2)CCS(=O)(=O)N1Cc1ccc(-c2cccc(N(C)C)c2)cc1 (centres undefined)	none (no result: Gal4-VP16 FLuc, RORgamma inh, ELG1 DNA repair)
COc1ccc(CN(C)C[C@@H]2OCCCC[C@H](C)Oc3ccc(NC(=O)Cc4ccccc4)cc3C(=O)N([C@@H](C)CO)C[C@@H]2C)cc1	DT40 TDP1 no CPT 23µM (no result: Gal4-VP16 FLuc, RORgamma inh, ELG1 DNA repair)
Cc1cccc2cc(CN(CC3CCCO3)C(=S)NCc3ccco3)c(=O)[nH]c12 (centres undefined)	DT40 TDP1 CPT inconclusive, ELG1 DNA repair 18µM
Cc1ccc(NC(=O)c2cc3c(s2)CCC3)cc1C	none (no result: Gal4-VP16 FLuc, RORgamma inh, DT40 TDP1 CPT, ELG1 DNA repair, DT40 TDP1 no CPT)
COc1cccc(-c2cncnc2NCc2cccc(C)c2)c1	DT40 TDP1 CPT inconclusive, 12-LOX inh inconclusive, DT40 TDP1 no CPT 23.1µM (no result: ELG1 DNA repair)
O=C(COc1ccccc1F)c1ccc2c(c1)N(CC(=O)N1CCOCC1)C(=O)CO2	none (no result: Gal4-VP16 FLuc, RORgamma inh, DT40 TDP1 CPT, ELG1 DNA repair, DT40 TDP1 no CPT)
